Most compounds without a hit are left out; they make up all but 3.9% or so of the library.
3CLpro inhibitor – SARS-CoV 3CLpro protease inhibitors, primary screen, biochemical, quenched FRET | Replicase polyprotein 1ab (Severe acute respiratory syndrome coronavirus), P0C6X7 | recombinant SARS-CoV 3CLpro, quenched FRET peptide cleavage | inhibition, % at 6 µM | actives 0.14% (n = 290,000) | AID 1706, 2009; in the data active means inhibition above about 12%
PrPC TRFRET – inhibitors of human cell surface prion protein PrPC, primary screen, cell-based, TR-FRET | Major prion protein (Homo sapiens), P04156 | TR-FRET read-out | inhibition, % at 13.8 µM | actives 0.43% (n = 370,000); in the data active means inhibition above about 24%; further: 0% = median of the test wells and 100% = reference compound wells
Vc quorum ag – inducers of Vibrio cholerae quorum light production without autoinducers, primary screen, BH1578 luxS cqsA deficient, single point. V. cholerae BH1578 lux reporter, luminescence, 6 h. actives 0.16% (n = 350,000). activation, % at 18.7 µM; in the data active means activation mostly above about 9.7%, no sharp cut-off
GDH-TPI counter – GDH-TPI coupling enzyme inhibitors, primary screen, artefact control for M. tuberculosis FBA inhibitor project, biochemical, absorbance, full deck. GDH-TPI coupled enzyme counterscreen, NADH absorbance. inhibition, % at 4.8 µM. actives 1.2% (n = 360,000). AID 588335, 2011; in the data active means inhibition above about 30%;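 further: 0% = DMSO wells and 100% = wells lacking the enzyme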
Mtb FBA inh – Mtb FBA enzyme inhibitors, primary screen, biochemical, fluorescence, strain H37Rv. inhibition, % at 1 µM. actives 2.3% (n = 360,000). AID 588726, 2011. purified M. tuberculosis FBA, fluorescence read-out. Fructose-bisphosphate aldolase (Mycobacterium tuberculosis (strain ATCC 25618 / H37Rv)), …; in the data active means inhibition above about 27%;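 further: 0% = vehicle and 100% = reference inhibitor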
PrPC confirm – confirmation of inhibitors of cell surface human prion protein, confirmation, cell-based, TR-FRET; shares compounds with PrPC TRFRET; cell surface PrPC level; inhibition, % at 13.8 µM; actives 65% (n = 1,500); AID 743200, 2013; in the data active means inhibition above about 25%
LD9 tox – cytotoxicity in LD9 cells, cytotoxicity control for cell surface PrPc inhibitor project, cell-based, luminescence, high throughput. shares compounds with PrPC TRFRET. luminescence viability. inhibition, % at 13.8 µM. actives 29% (n = 1,500); in the data active means inhibition above about 9.5%
Numbers without * were called inactive.

Screening CCOC(=O)C1CCCN(C2=C(NS(=O)(=O)c3ccc(Br)cc3)C(=O)c3ccccc3C2=O)C1 (centres undefined) returned 3CLpro inhibitor 3.6, PrPC TRFRET -99.0, Vc quorum ag inactive, GDH-TPI counter 9.6 and Mtb FBA inh -2.5.
Screening Cc1ccc(SCc2ccc(C(=O)NCc3cccnc3)cc2)cc1 returned 3CLpro inhibitor 4.9, PrPC TRFRET 3.5, Vc quorum ag -0.2, GDH-TPI counter 1.9 and Mtb FBA inh -2.1.
CCN1CCN(c2c(/C=C3\SC(=S)N(Cc4ccco4)C3=O)c(C)c(C#N)c(=O)n2C)CC1 was read as 3CLpro inhibitor -4.7, PrPC TRFRET -4.6, Vc quorum ag -0.4, GDH-TPI counter 0.4 and Mtb FBA inh -2.7.
For COC(=O)c1ccc(CNC(=O)COC(=O)C23CC4CC(CC(C4)C2)C3)cc1 the results were 3CLpro inhibitor 1.1, PrPC TRFRET 4.4, Vc quorum ag inactive, GDH-TPI counter -6.6 and Mtb FBA inh -1.4.
O=C(Nc1nc(-c2ccccn2)cs1)c1cccc(S(=O)(=O)N2CCOCC2)c1 was read as PrPC TRFRET 24.6*, Vc quorum ag -4.8, GDH-TPI counter 12.7, Mtb FBA inh -1.7, PrPC confirm 25.5* and LD9 tox 11.0*.
O=C(O)c1ccccc1SCc1csc(-c2ccccc2)n1 was read as 3CLpro inhibitor 1.1, PrPC TRFRET 76.3*, Vc quorum ag -0.3, GDH-TPI counter -2.7, Mtb FBA inh -2.6, PrPC confirm 59.8* and LD9 tox -3.6.
`COc1ccc(-c2nn(-c3ccccc3)cc2/C=N/NS(=O)(=O)c2ccccc2)cc1` gave 3CLpro inhibitor 2.0, PrPC TRFRET -2.1, Vc quorum ag 1.4, GDH-TPI counter 1.4 and Mtb FBA inh -5.1.
For O=c1[nH]c(CN2CCN(c3ccc(O)cc3)CC2)nc2scc(-c3ccc(Cl)cc3)c12 the results were 3CLpro inhibitor 6.1, PrPC TRFRET 25.5*, Vc quorum ag 0.5, GDH-TPI counter -9.0, Mtb FBA inh 5.7, PrPC confirm 38.6* and LD9 tox 12.9*.
`CC(C)c1nc(SCC(=O)Nc2nccs2)c2ccccc2n1` gave 3CLpro inhibitor 0.2, PrPC TRFRET 50.5*, Vc quorum ag 0.0, GDH-TPI counter 7.5, Mtb FBA inh 5.2, PrPC confirm 89.6* and LD9 tox -3.7.
CC(C)CNC(=O)c1cc(S(=O)(=O)N2CCOCC2)ccc1N1CCCC1 was read as 3CLpro inhibitor -5.2, PrPC TRFRET -0.9, Vc quorum ag 0.5, GDH-TPI counter 2.0 and Mtb FBA inh 2.0.
Screening CC(Sc1ncnc2ccccc12)C(=O)Nc1ccc2c(c1)OCO2 (centres undefined) returned 3CLpro inhibitor -2.7, PrPC TRFRET 29.3*, Vc quorum ag -0.3, GDH-TPI counter 8.0, Mtb FBA inh 2.4, PrPC confirm 36.7* and LD9 tox 0.6.
For Cc1cccc(OCCCC(=O)Nc2nc3ccccc3[nH]2)c1 the results were 3CLpro inhibitor -6.1, PrPC TRFRET 28.6*, Vc quorum ag -0.4, GDH-TPI counter -7.5, Mtb FBA inh 3.8, PrPC confirm 24.7* and LD9 tox -8.1.
Cc1cccc(NC(=S)NC2CC3CCCC(C2)N3Cc2cccs2)c1 (centres undefined) was read as 3CLpro inhibitor -1.6, PrPC TRFRET -5.5, Vc quorum ag -0.2, GDH-TPI counter -9.2 and Mtb FBA inh -1.9.
CC(C)C(=O)NC(c1cccc([N+](=O)[O-])c1)c1ccc2cccnc2c1O (centres undefined) was read as 3CLpro inhibitor 1.5, PrPC TRFRET 29.0*, Vc quorum ag 0.0, GDH-TPI counter 0.5, Mtb FBA inh -1.6, PrPC confirm 21.7 and LD9 tox 28.1*.
`CSc1ncccc1C(=O)NCC12CC3CC(CC(C3)C1)C2` gave 3CLpro inhibitor 3.8, PrPC TRFRET 0.0, Vc quorum ag -1.4, GDH-TPI counter -1.2 and Mtb FBA inh -1.6.
Screening CC(C)C[C@H](NC(=O)c1[nH]cnc1C(=O)N[C@H](C)c1ccccc1)C(=O)OC(C)(C)C returned 3CLpro inhibitor 7.0, PrPC TRFRET 26.5*, Vc quorum ag -1.4, GDH-TPI counter -12.9, Mtb FBA inh -4.2, PrPC confirm 23.9 and LD9 tox -1.7.
Screening Cc1cc(O)cc(O)c1/C=N/NC(=O)c1ccc2c(c1)OCCO2 returned PrPC TRFRET 31.9*, Vc quorum ag -0.8, GDH-TPI counter 44.2*, Mtb FBA inh 6.8, PrPC confirm 24.6* and LD9 tox 21.5*.
CC(Sc1ccc2c(c1)OCCO2)C(=O)Nc1ccc2c(c1)OCO2 (centres undefined) was read as 3CLpro inhibitor -4.6, PrPC TRFRET 6.7, Vc quorum ag -0.3, GDH-TPI counter 5.5 and Mtb FBA inh -2.1.
Screening CCOc1ccc(C(=O)Nc2ccc3[nH]ncc3c2)cc1 returned 3CLpro inhibitor 5.3, PrPC TRFRET 32.6*, Vc quorum ag inactive, GDH-TPI counter 8.6, Mtb FBA inh 1.1, PrPC confirm 6.7 and LD9 tox 0.7.
Screening CC(=O)NC(c1ccc(Cl)cc1Cl)c1ccc2cccnc2c1O (centres undefined) returned 3CLpro inhibitor 2.8, PrPC TRFRET 31.7*, Vc quorum ag -0.4, GDH-TPI counter -1.5, Mtb FBA inh -2.3, PrPC confirm 34.9* and LD9 tox 30.7*.
Screening CCCCn1c(=O)[nH]c(=O)c2c1nc(Cn1ncc(Cl)c(Cl)c1=O)n2CCC returned 3CLpro inhibitor -0.7, PrPC TRFRET 44.5*, Vc quorum ag inactive, GDH-TPI counter 3.1, Mtb FBA inh 1.9, PrPC confirm 43.4* and LD9 tox 70.9*.
For CN(CC(=O)Nc1cccc(F)c1)CC(=O)N1CCc2ccccc21 the results were PrPC TRFRET 8.4, Vc quorum ag inactive, GDH-TPI counter -1.1 and Mtb FBA inh 0.0.
Screening O=[N+]([O-])c1ccc(/C=N/Nc2nc(N3CCCCC3)nc(N3CCCCC3)n2)cc1 returned 3CLpro inhibitor -1.8, PrPC TRFRET -3.5, Vc quorum ag 0.1, GDH-TPI counter -0.6 and Mtb FBA inh -0.4.
`CC(=O)O[C@H]1C(=O)[C@@]2(C)C([C@H](OC(=O)c3ccccc3)[C@]3(O)C[C@H](OC(=O)[C@H](O)[C@@H](NC(=O)c4ccccc4)c4ccccc4)C(C)=C1C3(C)C)[C@]1(OC(C)=O)CO[C@@H]1C[C@H]2O` (some centres undefined) gave 3CLpro inhibitor 5.5, PrPC TRFRET 19.2, Vc quorum ag -0.4, GDH-TPI counter -8.3 and Mtb FBA inh -2.0.
Cc1c(C(=O)Nc2ccncc2)sc2nc(-c3ccc(F)cc3)cn12 was read as 3CLpro inhibitor 0.9, PrPC TRFRET 55.8*, Vc quorum ag -0.4, GDH-TPI counter 14.4, Mtb FBA inh 3.4, PrPC confirm 52.8* and LD9 tox 12.1*.
For Cn1c(SCC(=O)N2CCc3ccccc3C2)nnc1-c1ccncc1 the results were 3CLpro inhibitor -5.2, PrPC TRFRET 40.9*, Vc quorum ag -0.7, GDH-TPI counter 12.0, Mtb FBA inh 0.1, PrPC confirm -4.6 and LD9 tox -8.4.
